# Measurements published in PubChem BioAssay (NCATS).
# Inconclusive results are not listed. A call without a number means that no potency is given here. Active and inactive are the calls of the source. Calls come from the whole dose curve; as a rule, active = well fitted curve in the direction sought with a large enough effect; inconclusive = small, poorly fitted or top-dose-only effect, or another doubt; inactive = no such curve, though single readings can be large; an effect the other way counts as inactive or inconclusive.
# Tests used:
# [1] = OV-KATE Cancer Cell Toxicity qHTS against the NCATS CANVASS Library (AID 1347345); note: potency is the fitted concentration of half-maximal effect
# In short: (§1)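 Per well, 1000 cells; exposure 72 h with compound at 11 final concentrations; readout CellTiter-Glo luminescence.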
# [2] = A2780 Cisplatin Sensitive Ovarian Cancer Cell Toxicity qHTS against the NCATS CANVASS Library (AID 1347353); note: nearly all actives have a fitted effect of over 60% in size; note: potency is the fitted concentration of half-maximal effect
# In short: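 750 cells/well, 4 h settle; 11-pt cpd titration; 72 h, 37 °C, 5% CO2; ATPLite 10 min RT; luminescence read.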
# [3] = UWB1.289-WTBRCA1 Cancer Cell Toxicity qHTS against the NCATS CANVASS Library (AID 1347354)
# In short: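 1000 cells/well, 4 h pre-incubation 37 °C/5% CO2; 11-pnt titration; 72 h; CellTiter-Glo 15 min RT, luminescence.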
# [4] = system: NAD(P)H diaphorase (Clostridium kluyveri); assay: Diaphorse counterscreen qHTS: Assay Interference Panel against the NCATS CANVASS Library (AID 1347362)
# In short: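 Clostridium kluyveri diaphorase in PBS with 0.01% Tween-20 was preincubated 15 min at room temperature in the dark with compounds (11-point series). Resorufin fluorescence (ex 525/20, em 598/25) was read 5 min after adding resazurin/NADH.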
# [5] = KB-3-1 Cancer Cell Toxicity qHTS against the NCATS CANVASS Library (AID 1347366); note: nearly all actives have a fitted effect of over 75% in size
# In short: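 Luminescence from CellTiter-Glo (10 min, room temperature) measured KB-3-1 viability after 72 hr compound exposure at 37C. Cells were seeded at 500/well and tested in an 11-point series.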
# [6] = G06 Cancer Cell Toxicity qHTS against the NCATS CANVASS Library (AID 1347368); note: nearly all actives have a fitted effect of over 60% in size; note: potency is the fitted concentration of half-maximal effect
# In short: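 ATP luminescence (CellTiterGlo) readout of cytotoxicity. Canine G06 glioma cells, 500/well, 72 hr incubation at 37C with compounds; bortezomib titration served as control.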
# [7] = qHTS for ATAD5 Antagonist screened against the NCATS CANVASS Library (AID 1347370);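 note: HEK293T cells carrying an ATAD5 luciferase reporter co-treated with 10 µM 5-fluorouridine; series mostly up to about 46 µM; nearly all actives have a fitted effect of over 65% in size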
# In short: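 HEK293T-ATAD5 luc reporter, 2000 cells/well; 5hr attach; cpd + 10 uM 5-FUrd; 16hr 37C, 5% CO2. Readouts: CellTiter-Fluor fluorescence (1hr), then Amplite luciferase luminescence (30min RT).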
# [8] = J3T Cancer Cell Toxicity qHTS against the NCATS CANVASS Library (AID 1347371)
# In short: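 Dog glioma J3T, 500 cells/well; cpd 11-pt qHTS; 72 hr, 37C/5% CO2; CellTiterGlo ATP luminescence readout.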
# [9] = target: Nuclear receptor subfamily 1 group I member 3 (Homo sapiens) (UniProt Q14994); assay: qHTS for Constitutive Androstane Receptor (CAR) Agonist screened against the NCATS CANVASS Library (AID 1347373);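 note: every well also contained 1.5 µM PK11195 alongside the test compound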
# Chain of Nuclear receptor subfamily 1 group I member 3 (Homo sapiens) (Q14994 whole entry, looked up): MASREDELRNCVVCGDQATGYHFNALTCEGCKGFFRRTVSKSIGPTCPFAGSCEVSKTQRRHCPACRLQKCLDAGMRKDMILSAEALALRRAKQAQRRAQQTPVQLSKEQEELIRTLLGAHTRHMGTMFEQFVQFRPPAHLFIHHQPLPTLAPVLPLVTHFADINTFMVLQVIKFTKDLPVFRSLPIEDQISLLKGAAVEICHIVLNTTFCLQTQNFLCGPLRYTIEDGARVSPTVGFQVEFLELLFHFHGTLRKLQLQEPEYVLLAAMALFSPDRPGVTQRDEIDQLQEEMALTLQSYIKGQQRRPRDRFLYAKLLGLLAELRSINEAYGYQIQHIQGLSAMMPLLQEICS
# In short: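 Luciferase read-out (ONE-Glo, 30 min RT) of CYP2B6-2.2kb promoter activity in double-stable HepG2-hCAR cells after 24hr compound exposure with 1.5uM PK11195 present; viability measured first by CellTiter-Fluor.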
# [10] = qHTS for Hypoxia signaling pathway (HIF-1) antagonists against the NCATS CANVASS Library (AID 1347374); note: potency is the fitted concentration of half-maximal effect; nearly all actives have a fitted effect of over 60% in size
# In short: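 Beta-lactamase reporter under HRE control in ME-180 cells; CoCl2 stimulus (60 uM solution as added), compounds 11-pt qHTS, 17 h 37C. CCF4 dye 2 h RT, 460/530 nm emission. CellTiter-Glo viability in same wells.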
# [11] = qHTS for Hypoxia signaling pathway (HIF-1) agonists against the NCATS CANVASS Library (AID 1347375)
# In short: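 Read-out: beta-lactamase FRET (CCF4-AM, ex 405, em 460 and 530 nm) after 2 h at room temperature. ME-180 cells stably carrying HRE-bla were treated 17 h at 37C with compounds in an 11-point concentration series.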
# [12] = DH5-alpha competent E. coli microbial cell viability qHTS against the NCATS CANVASS Library (AID 1347377); settings: outcome: dose series up to 46.1 µM unless noted
# In short: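 Luminescent ATP read-out (BacTiter-Glo, 20 min RT) after overnight 37C culture of DH5-alpha E. coli with compounds; daunomycin control at 0.2 nM–9.2 uM final.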
# [13] = qHTS for Inflammasome Signaling Inhibitors: IL-1-beta AlphaLISA screen against the NCATS CANVASS Library (AID 1347379);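 note: human THP-1 cells primed with LPS then triggered with ATP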;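 for potency: secreted IL-1B measured as AlphaLISA emission at 615 nm; potency is the fitted concentration of half-maximal effect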
# In short: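 THP-1, 1 hr compound pre-incubation, then LPS 250 ng/mL + ATP 1.25 mM (final); 16 hr total with compound; IL-1B AlphaLISA, ex 680/em 615 nm; 11-point qHTS, up to 57.5 uM final.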
# [14] = qHTS for inhibitors of ER calcium dysfunction: SERCaMP assay screened against the NCATS CANVASS Library (AID 1347393);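 note: series mostly up to about 77 µM; lower secreted reporter signal means inhibitor of ER calcium depletion; nearly all actives have a fitted effect of over 40% in size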
# In short: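 qHTS in SH-SY5Y reporter cells: 16 h compound pretreatment, 4 h thapsigargin, then secreted Gaussia luciferase measured by luminescence.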
# [15] = Redox Reaction Profiling qHTS: Assay Interference Panel against the NCATS CANVASS Library (AID 1347401)
# In short: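 Quantitative HTS over an 11-point series was run in HEPES pH 7.3 with 50 mM NaCl, 200 uM DTT and 5 uM resazurin. Initial and 15-min resorufin fluorescence readings were taken.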
# [16] = qHTS assay for small molecule disruptors of mitochondrial membrane potential screened against the NCATS CANVASS Library (AID 1347389); note: series mostly up to about 46 µM; nearly all actives have a fitted effect of over 60% in size
# In short: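 Red/green fluorescence ratio read-out: J-aggregates ex 540/em 590 nm, monomers ex 490/em 535 nm. HepG2, 1 hr compound treatment, then 30 min Mito-MPS dye at 37C. 11-pt qHTS concentration series.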
# [17] = qHTS for activators of Nrf2/ARE signaling pathway screened against the NCATS CANVASS Library (AID 1347391); note: nearly all actives have a fitted effect of over 60% in size; note: potency is the fitted concentration of half-maximal effect
# In short: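 HepG2 ARE-bla; cpd 11-pt qHTS, 16 h 37C/5% CO2; CCF4 substrate 2 h RT; read ex 405 / em 460 + 530 nm. Viability by CellTiter-Glo luminescence, 30 min RT.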
# [18] = qHTS for inhibitors of Wild type Zika virus screened against the NCATS CANVASS Library (AID 1347396);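 note: ATP luminescence of surviving cells so rescue from viral cell killing; series mostly up to about 46 µM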
# In short: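 Using ATP-based luminescence (CellTiter Glo), this screen scores rescue of Vero 766 cells from wild-type Zika killing at 72 h post-infection. Compounds are tested in a concentration series.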
# [19] = SW1088 Cancer Cell Toxicity qHTS against the NCATS CANVASS Library (AID 1347350); note: potency is the fitted concentration of half-maximal effect; nearly all actives have a fitted effect of over 75% in size
# In short: as §1
SMILES,Potency [1],Potency [2],Potency [3],Potency [4],Potency [5],Potency [6],Potency [7],Potency [8],Potency [9],Potency [10],outcome [11],outcome [12],Potency [13],Potency [14],Potency [15],Potency [16],Potency [17],outcome [18],Potency [19]
C[C@H](CCC(O)C(C)(O)CO)[C@@]1(O)CC[C@@]2(C)C3=C(CC[C@@]21C)[C@@]1(C)CCC(OC(=O)CCC(=O)O)C(C)(C)[C@@H]1CC3 (stereo partly specified),inactive,inactive,inactive,inactive,inactive,inactive,inactive,inactive,inactive,14.9 µM (active),inactive,inactive,inactive,inactive,inactive,,,,
C=C1C[C@H]2O[C@@H]3[C@@H]4[C@H](CC[C@@](C)(O)[C@@H]42)[C@H](C)COC3(C)[C@@H](OC(=O)CCCCCCC)C[C@H]1O (stereo partly specified),,,inactive,,,,inactive,inactive,inactive,,inactive,inactive,,,inactive,inactive,20.9 µM (active),inactive,
C=C1C[C@H]2O[C@@H]3[C@@H]4[C@H](CC[C@@](C)(O)[C@@H]42)[C@H](C)COC3(C)[C@@H](OC(=O)CCCCCCC)CC1=O (stereo partly specified),21.1 µM (active),13.2 µM (active),,inactive,,5.9 µM (active),,,inactive,,,inactive,19.3 µM (active),,inactive,,inactive,,8.41 µM (active)
C[C@H]1CCC2(OC1)O[C@H]1C[C@H]3[C@@H]4CC(=O)[C@]5(O)C[C@H](O)CC[C@@]5(C)[C@H]4CC[C@@]3(C)[C@H]1[C@H]2C (stereo partly specified),inactive,,,inactive,inactive,,inactive,inactive,,,inactive,inactive,24.3 µM (active),,inactive,inactive,2.09 µM (active),,
